Results: PubChem BioAssay (Tox21)
Records with an inconclusive call do not appear. A call without a number means that no potency is given here. Active and inactive are the calls of the source. Unless noted, calls follow the shape of the dose curve; as a rule, active = well fitted curve in the direction sought with a large enough effect in the repeat runs; inconclusive = weak or mixed curves; inactive = no such curve, though single readings can be large; an effect the other way counts as inactive or inconclusive.

Key:
[1] = qHTS assay to identify small molecule antagonists of the glucocorticoid receptor (GR) signaling pathway - cell viability counter screen (AID 720693); also: nearly all actives have a fitted effect of over 55% in size
[2] = qHTS assay for identifying genotoxic compounds that show differential cytotoxicity against isogenic chicken DT40 cell lines with known DNA damage response pathways - wild type cell line (AID 743012); also: nearly all actives have a fitted effect of over 60% in size; also: potency is read from the fitted curve at half-maximal effect
Method in brief: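 CellTiter-Glo luminescence readout of viability in wild type DT40 cells after 40 h compound exposure at 37 C/5% CO2; 300 cells/well; reagent incubated 30 min at room temperature before reading.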

[3] = qHTS assay for identifying genotoxic compounds that show differential cytotoxicity against isogenic chicken DT40 cell lines with known DNA damage response pathways - Rad54/Ku70 mutant cell line (AID 743015); also: nearly all actives have a fitted effect of over 60% in size; also: potency is read from the fitted curve at half-maximal effect
[4] = qHTS assay to identify small molecule antagonists of the androgen receptor (AR) signaling pathway - cell viability counter screen (AID 743033; also: nearly all actives have a fitted effect of over 45% in size)
[5] = qHTS assay to identify small molecule antagonists of the androgen receptor (AR) signaling pathway using the MDA cell line - cell viability counter screen (AID 743041; also: nearly all actives have a fitted effect of over 45% in size)
Method in brief: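 Cytotoxicity counter screen: MDA-kb2 AR-luc cells, compound + R1881, 16 h, 37C, 0% CO2; CellTiter-Fluor added at 15.5 h, fluorescence read after 30 min.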

[6] = target: Estrogen receptor (Homo sapiens) (UniProt P03372); assay: qHTS assay to identify small molecule antagonists of the estrogen receptor alpha (ER-alpha) signaling pathway (AID 743069; active = well fitted curve in the direction sought with a large enough effect in the signal ratio in the repeat runs, not every such curve was filed as active; the % refers to the signal ratio)
Estrogen receptor (Homo sapiens), sequence (P03372 whole entry, looked up): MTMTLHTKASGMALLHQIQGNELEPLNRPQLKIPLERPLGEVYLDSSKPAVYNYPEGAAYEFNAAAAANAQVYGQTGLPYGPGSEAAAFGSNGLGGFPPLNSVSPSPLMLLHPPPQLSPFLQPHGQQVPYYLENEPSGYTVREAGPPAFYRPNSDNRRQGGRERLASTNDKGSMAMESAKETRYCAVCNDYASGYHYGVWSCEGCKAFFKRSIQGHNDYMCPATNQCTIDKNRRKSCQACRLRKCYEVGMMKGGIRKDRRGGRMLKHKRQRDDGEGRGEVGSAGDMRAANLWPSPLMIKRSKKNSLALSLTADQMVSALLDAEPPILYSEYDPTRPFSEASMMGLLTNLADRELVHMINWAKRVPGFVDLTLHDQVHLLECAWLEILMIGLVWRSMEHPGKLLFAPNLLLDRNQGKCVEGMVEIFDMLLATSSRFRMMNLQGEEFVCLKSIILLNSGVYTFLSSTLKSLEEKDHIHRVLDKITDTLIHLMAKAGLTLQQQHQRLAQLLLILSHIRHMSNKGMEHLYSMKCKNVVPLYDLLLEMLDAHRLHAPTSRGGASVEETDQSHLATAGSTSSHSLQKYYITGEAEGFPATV
Method in brief: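 Beta-lactamase FRET fluorescence is read after 2 hr at room temperature with LiveBLAzer B/G substrate. Before that, ER-alpha-bla HEK293 cells sit 4 hr after plating, then receive compound plus 17beta-estradiol and incubate 18 hr at 37C.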

[7] = qHTS assay to identify small molecule antagonists of the estrogen receptor alpha (ER-alpha) signaling pathway - cell viability counter screen (AID 743074; calls by dose curve;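 also: HEK293 cells carrying ER-alpha-UAS-bla reporter stimulated with 17beta-estradiol; nearly all actives have a fitted effect of over 45% in size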)
[8] = target: Estrogen receptor (Homo sapiens) (UniProt P03372); assay: qHTS assay to identify small molecule agonists of the estrogen receptor alpha (ER-alpha) signaling pathway (AID 743075; calls by dose curve;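 also: HEK293 GripTite cells with ER-alpha and UAS-driven beta-lactamase reporter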)
[9] = target: Estrogen receptor (Homo sapiens) (UniProt P03372); assay: qHTS assay to identify small molecule agonists of the estrogen receptor alpha (ER-alpha) signaling pathway using the BG1 cell line (AID 743079); also: nearly all actives have a fitted effect of over 20% in size
[10] = qHTS assay to identify small molecule antagonists of the estrogen receptor alpha (ER-alpha) signaling pathway using the BG1 cell line - cell viability counter screen (AID 743081);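 also: compound given together with 17beta-estradiol as the ER stimulus; series mostly up to about 70 µM; nearly all actives have a fitted effect of over 45% in size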
Aromatase (Homo sapiens) = Aromatase (Homo sapiens) (UniProt P11511); assay: qHTS assay to identify aromatase inhibitors (AID 743083); also: series mostly up to about 70 µM; nearly all actives have a fitted effect of over 55% in size
Aromatase (Homo sapiens), sequence (P11511 whole entry, looked up): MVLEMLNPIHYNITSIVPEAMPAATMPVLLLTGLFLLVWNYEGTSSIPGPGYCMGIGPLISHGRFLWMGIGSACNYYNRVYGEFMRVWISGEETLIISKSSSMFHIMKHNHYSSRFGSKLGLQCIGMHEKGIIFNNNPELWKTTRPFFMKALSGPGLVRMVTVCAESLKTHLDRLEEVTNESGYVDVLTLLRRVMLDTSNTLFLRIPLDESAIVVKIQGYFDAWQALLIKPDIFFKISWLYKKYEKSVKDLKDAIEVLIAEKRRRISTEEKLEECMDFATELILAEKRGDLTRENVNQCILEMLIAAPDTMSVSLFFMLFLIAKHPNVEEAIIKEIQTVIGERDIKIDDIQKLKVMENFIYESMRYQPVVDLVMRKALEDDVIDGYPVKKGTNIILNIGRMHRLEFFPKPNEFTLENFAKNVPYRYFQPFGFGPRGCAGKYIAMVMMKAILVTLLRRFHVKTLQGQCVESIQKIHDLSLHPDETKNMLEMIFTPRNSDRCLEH

[11] = qHTS assay to identify aromatase inhibitors - cell viability counter screen (AID 743084);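 also: cells stimulated with testosterone during compound exposure; nearly all actives have a fitted effect of over 55% in size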
[12] = target: Androgen receptor (Homo sapiens) (UniProt P10275); assay: qHTS assay to identify small molecule antagonists of the androgen receptor (AR) signaling pathway (AID 743035; active = well fitted inhibition curve with a large enough effect in the signal ratio in the repeat runs, not every such curve was filed as active; the % refers to the signal ratio; also: potency is read from the fitted curve at half-maximal effect)
Androgen receptor (Homo sapiens), sequence (P10275 whole entry, looked up): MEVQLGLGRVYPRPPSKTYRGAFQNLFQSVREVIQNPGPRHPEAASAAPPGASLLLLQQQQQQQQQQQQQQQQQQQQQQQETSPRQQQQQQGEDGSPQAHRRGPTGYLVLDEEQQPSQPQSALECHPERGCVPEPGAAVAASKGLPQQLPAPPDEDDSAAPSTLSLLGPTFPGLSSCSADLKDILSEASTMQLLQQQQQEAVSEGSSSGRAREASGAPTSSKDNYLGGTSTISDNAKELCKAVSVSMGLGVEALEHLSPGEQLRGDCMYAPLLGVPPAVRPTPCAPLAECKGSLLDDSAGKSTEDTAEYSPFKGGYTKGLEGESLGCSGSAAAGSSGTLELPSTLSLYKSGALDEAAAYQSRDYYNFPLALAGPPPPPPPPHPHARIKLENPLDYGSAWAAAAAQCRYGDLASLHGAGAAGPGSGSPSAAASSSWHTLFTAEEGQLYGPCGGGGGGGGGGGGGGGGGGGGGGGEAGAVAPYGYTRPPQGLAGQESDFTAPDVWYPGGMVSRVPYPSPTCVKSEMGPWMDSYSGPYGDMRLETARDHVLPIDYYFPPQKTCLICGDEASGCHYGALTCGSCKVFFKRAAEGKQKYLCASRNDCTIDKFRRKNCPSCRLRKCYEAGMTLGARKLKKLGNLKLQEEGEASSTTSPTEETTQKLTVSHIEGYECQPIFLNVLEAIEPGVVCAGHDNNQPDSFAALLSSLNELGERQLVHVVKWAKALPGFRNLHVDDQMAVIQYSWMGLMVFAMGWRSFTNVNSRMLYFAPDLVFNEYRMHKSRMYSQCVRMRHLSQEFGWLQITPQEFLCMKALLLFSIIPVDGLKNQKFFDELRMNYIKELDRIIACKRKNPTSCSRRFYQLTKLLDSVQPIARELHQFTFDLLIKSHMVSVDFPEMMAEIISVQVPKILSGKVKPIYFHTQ
Method in brief: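 AR-bla HEK293 reporter cells; 4 h settle at 37C/5% CO2; compound + R1881 agonist, 16 h at 37C; LiveBLAzer B/G FRET substrate 2 h RT; fluorescence intensity read. qHTS format.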

[13] = target: Androgen receptor (Homo sapiens) (UniProt P10275); assay: qHTS assay to identify small molecule agonists of the androgen receptor (AR) signaling pathway (AID 743036; active = well fitted activation curve with a large enough effect in the signal ratio in the repeat runs, with a control signal flat, not every such curve was filed as active; the % refers to the signal ratio)
Method in brief: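 Cell-based FRET reporter assay: HEK293 line with a UAS-beta-lactamase construct, compounds added in DMSO, 16 h exposure at 37C, then 2 h substrate step at room temperature and fluorescence intensity read.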

[14] = target: Androgen receptor (Homo sapiens) (UniProt P10275); assay: qHTS assay to identify small molecule antagonists of the androgen receptor (AR) signaling pathway using the MDA cell line (AID 743042; also: nearly all actives have a fitted effect of over 55% in size)
Method in brief: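 MDA-kb2 breast carcinoma cells carrying MMTV-luciferase (AR/GR responsive) were co-treated with compounds and the agonist R1881 for 16 h at 37C. Inhibition read as ONE-Glo luminescence; CellTiter-Fluor fluorescence measured in parallel for cytotoxicity.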

[15] = qHTS assay to identify small molecule antagonists of the thyroid receptor (TR) signaling pathway - cell viability counter screen (AID 743064); also: nearly all actives have a fitted effect of over 50% in size; also: potency is read from the fitted curve at half-maximal effect
Method in brief: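 In rat pituitary GH3.TRE-Luc reporter cells co-exposed to compound and 1 nM T3 for 23.5 h, cytotoxicity was assessed with CellTiter-Fluor in the same wells, read by fluorescence.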

[16] = qHTS assay to identify small molecule antagonists of the thyroid receptor (TR) signaling pathway (AID 743065); also: nearly all actives have a fitted effect of over 55% in size; also: potency is read from the fitted curve at half-maximal effect
Method in brief: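 GH3.TRE-Luc rat pituitary cells (two TREs driving luciferase) were dosed with compound, then stimulated with 1 nM T3 (final) for 23.5 h at 37 C. ONE-Glo luminescence was the read-out, with CellTiter-Fluor fluorescence as the cytotoxicity counter-screen.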

[17] = tested on: thyroid hormone receptor (rat, GH3 cells); assay: qHTS assay to identify small molecule agonists of the thyroid receptor (TR) signaling pathway (AID 743066; calls by dose curve; also: potency is read from the fitted curve at half-maximal effect)
[18] = qHTS assay to identify small molecule antagonists of the estrogen receptor alpha (ER-alpha) signaling pathway using the BG1 cell line (AID 743080; calls by dose curve;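 also: BG1 cells stimulated with 17beta-estradiol alongside compound; series mostly up to about 70 µM; nearly all actives have a fitted effect of over 25% in size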)
Method in brief: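 Readout is ONE-Glo luminescence, taken 30 min at room temperature after reagent addition, preceded by a CellTiter-Fluor viability read; BG1-Luc-4E2 cells had received compound and 17beta-estradiol for 21.5 h at 37 C.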

[19] = qHTS assay for identifying genotoxic compounds that show differential cytotoxicity against isogenic chicken DT40 cell lines with known DNA damage response pathways - Rev3 mutant cell line (AID 743014); also: nearly all actives have a fitted effect of over 55% in size

Compound | Potency [1] | Potency [2] | Potency [3] | outcome [4] | outcome [5] | Potency [6] | Potency [7] | Potency [8] | Potency [9] | outcome [10] | outcome (Aromatase (Homo sapiens)) | Potency [11] | Potency [12] | outcome [13] | outcome [14] | Potency [15] | Potency [16] | Potency [17] | outcome [18] | Potency [19]
CC(C)(CO)[C@@H](O)C(=O)NCCCO | inactive | inactive | inactive | inactive | inactive | inactive | inactive | inactive | inactive | inactive | inactive | inactive |  |  |  |  |  |  |  | 
O=C(CN1CCN(Cc2ccc3c(c2)OCO3)CC1)N1c2ccccc2Sc2ccccc21 | inactive | 13.3 µM (active) | 26.6 µM (active) |  | inactive |  | inactive |  |  | inactive | inactive | inactive | 26.8 µM (active) | inactive | inactive | 29.8 µM (active) | 26.6 µM (active) |  |  | 
Cc1ccccc1C(=O)N1CC/C(=N\OS(=O)(=O)O)c2ccc(Cl)cc21 | inactive | inactive | inactive | inactive | inactive | inactive |  | inactive | inactive | inactive | inactive | inactive |  |  |  | inactive | inactive | inactive | inactive | 
CCN(CCO)c1cccc(C)c1 | inactive | inactive |  | inactive | inactive |  | inactive | inactive | inactive | inactive | inactive | inactive |  |  |  | inactive |  |  | inactive | 
Nc1ccc(S(=O)(=O)NC(=O)c2ccccc2)cc1 | inactive | inactive | inactive | inactive | inactive | inactive | inactive | inactive | inactive | inactive | inactive | inactive |  |  |  | inactive | inactive | inactive |  | 
C=C[Si](C)(C)O[Si](C)(C)C=C | inactive |  | inactive | inactive | inactive | inactive | inactive | inactive | inactive | inactive | inactive | inactive |  |  |  | inactive | inactive | inactive | inactive | inactive
FC(F)(F)/C(=N\OCC1OCCO1)c1ccc(Cl)cc1 | inactive | inactive | inactive | inactive |  | inactive | inactive | inactive | inactive | inactive | inactive | inactive |  |  |  | inactive | inactive | inactive |  | 
N#CCCOCCOCCC#N | inactive | inactive | inactive | inactive | inactive | inactive | inactive | inactive | inactive | inactive | inactive | inactive |  |  |  | inactive | inactive | inactive | inactive | 
Cc1c(C(C)C)c(=O)n(-c2ccccc2)n1C | inactive |  | inactive | inactive | inactive | inactive | inactive | inactive | inactive | inactive | inactive | inactive |  |  |  | inactive | inactive | inactive | inactive | inactive
CCNC(=O)/C=C/c1cccc(Br)c1 | inactive | inactive | inactive | inactive | inactive |  | inactive |  |  | inactive | inactive | inactive |  |  |  | inactive |  |  |  | 
CCCOCCOCCOCCO | inactive | inactive |  | inactive | inactive | inactive | inactive | inactive | inactive | inactive | inactive | inactive | inactive |  | inactive | inactive | inactive | inactive | inactive | 
COC(=O)CCC(=O)O | inactive |  | inactive | inactive | inactive | inactive | inactive | inactive | inactive | inactive | inactive | inactive |  |  |  | inactive | inactive | inactive | inactive | inactive
CC1=CC[C@H](CC=O)C1(C)C | inactive | inactive | inactive | inactive | inactive | inactive | inactive | inactive | inactive | inactive | inactive | inactive |  |  |  | inactive | inactive | inactive | inactive | 
CCCCCCCCCCC | inactive |  | inactive | inactive | inactive | inactive | inactive | inactive | inactive | inactive | inactive | inactive | inactive | inactive | inactive | inactive | inactive | 54.5 µM (active) | inactive | inactive
O=C(O)C(=O)Nc1cccc(-c2nn[nH]n2)c1 | inactive | inactive |  | inactive | inactive |  | inactive |  |  |  | inactive | inactive |  |  |  | inactive |  | inactive |  | 
CNC(=O)C(c1ccccc1)c1ccccc1 | inactive | 61.1 µM (active) |  | inactive | inactive | inactive | inactive | inactive | inactive | inactive | inactive |  |  |  |  | inactive | inactive | inactive |  | 
Nc1cc(C(=O)O)ccc1Cl | inactive |  | inactive | inactive | inactive | inactive | inactive | inactive | inactive | inactive | inactive | inactive | inactive | inactive | inactive | inactive |  | inactive | inactive | inactive
O=C(Nc1cccc(C2=NCCN2)c1)Nc1cccc(C2=NCCN2)c1 | inactive | 11.9 µM (active) | 18.8 µM (active) | inactive | inactive | inactive | inactive | inactive |  | inactive | inactive | inactive |  |  |  | inactive |  |  | inactive | 
NCCc1ccn[nH]1 | inactive | inactive |  | inactive | inactive | inactive | inactive | inactive | inactive | inactive | inactive | inactive | inactive | inactive | inactive |  |  |  |  | 
CCNC(=O)NCCCOc1cccc(CN2CCCCC2)c1 | inactive | inactive | inactive | inactive | inactive | inactive |  | inactive | inactive | inactive | inactive | inactive |  |  |  | inactive | inactive | inactive |  | 
